The text below walks through data of PubChem BioAssay (NCI).

Compounds without any hit were thinned out: in the full panel of roughly 83,000, 20% have a hit.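 Results are percent growth after 48 hours of single-concentration exposure. 100 means growth as in untreated cells, lower positive values show inhibition; negative values down to -100 show cell death.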 Unmarked numbers belong to inactive results. Activity calls are given as the source filed them. Rule for the calls: active = growth percent below 10; inactive = the rest.

Common to all, as to assay: NCI-60 one-dose screen, 48 h (100 = growth as untreated, 0 = no growth, -100 = all killed)
Common to all, as to conditions: 10 µM unless noted

Assay [1] has as its system T-47D breast.
For assay [2], the system named is BT-549 breast.
The test system of assay [3] is MDA-MB-435 melanoma.
In assay [4] the test system is SW-620 colon.
The test system of assay [5] is MCF7 breast.
For assay [6], the system named is HCT-116 colon.
In assay [7] the test system is HCC-2998 colon.
For assay [8], the system named is KM12 colon.

As to `CC(c1ccccc1)N(C)C` (centres undefined), the growth in assay [1] was 112%; in assay [2], 101%; in assay [3], 119%; in assay [4], 117%; in assay [5], 99.5%; in assay [6] it was 93.8%. Further, the growth in assay [7] was 113%; in assay [8], 101%.

Regarding `COC(=O)c1ccccc1C(=O)c1c(C)cc(C)cc1C`, the growth is 88.8% in assay [1]; 106% in assay [2]; 97.6% in assay [3]; 93.2% in assay [4]; 102% in assay [5]; 99.7% in assay [6]. Moreover, the growth was 94.4% in assay [7] and 102% in assay [8].

For `Cc1ccc[n+](CCC(N)=O)c1`, the growth was 91.7% in assay [1]; 110% in assay [2]; 101% in assay [3]; 96.7% in assay [4]; 94.3% in assay [5]; 115% in assay [6]. The growth in assay [7] is 93.1%; in assay [8] it was 91.1%.

Turning to `Cc1cc(CC(=O)NCCO)n(CCO)c(=O)c1`, the growth was 84.1% in assay [1]; 111% in assay [2]; 107% in assay [3]; 98% in assay [4]; 102% in assay [5]; 97.5% in assay [6]. Also, the growth is 103% in assay [7] and 107% in assay [8].

For `CCOC(=O)N[C@H]1CCc2cc(OC)c(OC)c(OC)c2-c2ccc(SC)c(=O)cc21`, the growth in assay [1] is 47.7%; in assay [2], -9.25% (active); in assay [3], -17.1% (active); in assay [4] it was 17.4%; in assay [5] it was 13.5%; in assay [6] it was 2.61% (active). Also, the growth in assay [7] was 12.2%; in assay [8] it was 2.56% (active).

Regarding `Cc1ccc(C)c2c1CCC2=O`, the growth in assay [1] was 103%; in assay [2], 97.6%; in assay [3] it was 93.3%; in assay [4], 93.5%; in assay [5], 94.7%; in assay [6] it was 93.1%. Further, the growth was 96.7% in assay [7] and 100% in assay [8].

In the case of `NC(=S)N/N=C/c1ccc(OC(=O)COc2ccccc2)cn1`, the growth in assay [1] was 41.5%; in assay [2] it was 40.9%; in assay [3], 60.2%; in assay [4], 49%; in assay [5], 22.9%; in assay [6], 39.3%. Further, the growth in assay [7] is 31%; in assay [8] it was 62.4%.

As for `CCN1CCCC(N2c3ccccc3Sc3ccccc32)C1` (centres undefined), the growth is 95.6% in assay [1]; 116% in assay [2]; 109% in assay [3]; 105% in assay [4]; 105% in assay [5]; 90.3% in assay [6]. Moreover, the growth was 103% in assay [7] and 102% in assay [8].

For `CCN(CC)CCCC(C)NC(=S)N/N=C(\C)c1ccccn1` (centres undefined), the growth in assay [1] was 56.7%; in assay [2], 65.5%; in assay [3] it was 54.8%; in assay [4], 47.5%; in assay [5], 25.7%; in assay [6], 23.9%. For the same molecule, the values for the growth in assay [7] and in assay [8] were 56.8% and 36.4%, respectively.

On to `CCC12OC(COc3ccccc3)CN1CCN2c1ccccc1` (centres undefined), for which the growth in assay [1] is 90.4% [100 µM]; in assay [2], 105% [100 µM]; in assay [3] it was 98.6% [100 µM]; in assay [4] it was 103% [100 µM]; in assay [5], 92.5% [100 µM]; in assay [6], 102% [100 µM]. The growth in assay [7] is 115% [100 µM]; in assay [8], 98.9% [100 µM].

Regarding `CCCCNc1ccc(-c2ccc(NCCCC)cc2)cc1`, the growth was 45.9% in assay [1]; 31.1% in assay [2]; 40.8% in assay [3]; 78.6% in assay [4]; 34.3% in assay [5]; 55.3% in assay [6]. Also, the values for the growth in assay [7] and in assay [8] were 94.7% and 56.9%, respectively.

As for `CCCCCCCCCCC(=O)CCCCCCCCCC`, the growth in assay [1] was 92.3%; in assay [2], 95.3%; in assay [3] it was 106%; in assay [4], 104%; in assay [5], 101%; in assay [6] it was 94.9%. Further, the growth in assay [7] is 94.4%; in assay [8], 104%.

For `CC(C)Sc1ncnc2nc[nH]c12`, the growth in assay [1] is 100%; in assay [2] it was 121%; in assay [3], 97.4%; in assay [4], 108%; in assay [5], 98.1%; in assay [6], 103%. Further, the growth in assay [7] is 108%; in assay [8], 128%.

As to `CCCCCCCCNC(=O)C(C)C`, the growth in assay [1] is 95.2%; in assay [2], 107%; in assay [3], 102%; in assay [4] it was 93.4%; in assay [5], 92%; in assay [6], 92.7%. Further, the growth is 115% in assay [7] and 102% in assay [8].

Turning to `OCc1cccnc1`, the growth was 106% in assay [1]; 106% in assay [2]; 97.2% in assay [3]; 102% in assay [4]; 94% in assay [5]; 107% in assay [6]. Moreover, the results for the growth in assay [7] and in assay [8] were 107% and 105%, respectively.

`N=C(N)c1nn(C2OC(CO)C(O)C2O)c2nc[nH]c(=O)c12` (centres undefined): the growth was -14.6% (active) in assay [1]; -14.8% (active) in assay [2]; -49.5% (active) in assay [3]; -4.15% (active) in assay [4]; 4.19% (active) in assay [5]; -80.3% (active) in assay [6]. Besides, the growth is -22.8% (active) in assay [7] and -49.4% (active) in assay [8].

For the molecule `CCOP(=O)(OCC)/C(=C\N1C(=O)CC(=O)NC1=S)C(=O)OC`, the growth in assay [1] was 95%; in assay [2] it was 116%; in assay [3] it was 102%; in assay [4], 101%; in assay [5] it was 94.7%; in assay [6], 115%. For the same molecule, the growth in assay [7] is 85.7%; in assay [8] it was 105%.

As for `CCNC(=O)OCCc1c2ccccc2nc2ccccc12`, the growth in assay [1] is 109%; in assay [2] it was 111%; in assay [3], 118%; in assay [4], 101%; in assay [5] it was 89.6%; in assay [6] it was 94.1%. Further, the growth in assay [7] is 110%; in assay [8], 114%.

In the case of `CCNc1ccc2ccccc2c1N=Nc1ccc(N=Nc2ccccc2)cc1`, the growth in assay [1] was 84.7%; in assay [2], 120%; in assay [3] it was 110%; in assay [4], 99.8%; in assay [5] it was 85.2%; in assay [6], 72%. In addition, the values for the growth in assay [7] and in assay [8] were 110% and 105%, respectively.

Regarding `COc1cc(C(=O)NC(=S)NCc2ccncc2)cc(OC)c1OC`, the growth in assay [1] is 83.2%; in assay [2] it was 102%; in assay [3], 104%; in assay [4] it was 110%; in assay [5], 98.3%; in assay [6], 97.3%. Besides, the growth in assay [7] is 115%; in assay [8], 98%.

`OCC1CCC(O)C(CO)N1` (centres undefined): the growth in assay [1] was 111%; in assay [2], 100%; in assay [3], 102%; in assay [4], 101%; in assay [5], 92.6%; in assay [6], 102%. Further, the growth in assay [7] is 115%; in assay [8], 103%.

With `CC(C)(C)CC1(C)NC(=O)NC1=O` (centres undefined), the growth in assay [1] is 108%; in assay [2] it was 119%; in assay [3], 114%; in assay [4], 103%; in assay [5], 100%; in assay [6], 101%. For the same molecule, the growth in assay [7] was 113%; in assay [8], 106%.

For `O=C(Nc1ccccc1)c1ccco1`, the growth in assay [1] was 103%; in assay [2], 98.1%; in assay [3], 109%; in assay [4] it was 104%; in assay [5], 95.5%; in assay [6], 92.3%. Besides, the growth in assay [7] is 84%; in assay [8], 117%.
